Screens from PubChem.
In the library only some 6.5% were active in any assay of this set; here they are far more common.
FMDV inh: blocks foot and mouth disease virus; Potency, µM (doses to about 57.9 µM), for inactives: at the highest dose activity change, negative = inhibition, actives largely listed as inhibitors; AID 1159524; FMDV antiviral cell-based qHTS; 1.2% of 410,000 active; calls by dose curve; tested in HEK293T cells; also: read-out not given here; potency is read from the fitted curve at half-maximal effect; nearly all actives have a fitted effect of over 45% in size
HCMV antiviral: inhibitors of human cytomegalovirus; HFF cells, HCMV-luciferase reporter, 72 h; hits give low values; activity change, negative = inhibition, % at 57.5 µM; 4.5% of 410,000 active; in the data active = activity change below about -60%; inconclusive = no clear call, values can overlap the other calls; inactive = above about -39%
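Two compound doses tested in HFFs infected with HCMV-luciferase, MOI 1 PFU/cell, 72 h at 37C. Lysate luminescence read with OneGlo; data normalized against buffer-only and 10uM Salinomycin inhibitor controls.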
LASV entry inh: Lassa virus entry inhibition. Lassa virus pseudotype entry inhibition, cell reporter. Potency, µM (titrated, usually from 37.9 µM), for the others: at the top dose activity change, negative = inhibition, usual class: inhibitors. 1.2% of 300,000 active. AID 540256; calls by dose curve; tested in HEK293 cells; also: potency is read from the fitted curve at half-maximal effect; nearly all actives have a fitted effect of over 50% in size
VACV Venus inh: vaccinia inhibition (Venus reporter). Vaccinia virus Venus reporter expression, fluorescence. Potency, µM (highest dose often 36.5 µM), without a hit: at the top dose activity change, negative = inhibition, hits mostly inhibitors. 0.46% of 330,000 active. AID 720580; calls by dose curve; tested in A549 cells; also: potency is read from the fitted curve at half-maximal effect; nearly all actives have a fitted effect of over 30% in size
Vaccinia mCherry: inhibitors of vaccinia virus infection (mCherry reporter signal) | Vaccinia virus mCherry reporter infection, fluorescence | Potency, µM (titrated, usually from 36.5 µM), for the others: top-dose activity change, negative = inhibition, most hits filed as inhibitors | 0.63% of 310,000 active; calls by dose curve; tested in A549 cells; also: potency is read from the fitted curve at half-maximal effect; nearly all actives have a fitted effect of over 35% in size
Marburg entry inh: blocks Marburg virus binding to or entry into cells; Marburg virus pseudotyped entry inhibition, cell reporter; Potency, µM (titrated, usually from 37.8 µM), without a hit: at the top dose activity change, negative = inhibition, hits mostly inhibitors; 1.8% of 300,000 active; calls by dose curve; tested in HEK293 cells; also: potency is read from the fitted curve at half-maximal effect
Numbers without * were called inactive; i = inactive; ? = inconclusive; . = no result shown; + = active, no number; ! = not confirmed by another sample; [ ] = another dose, or the depositor's remark. % is scaled to controls: 0 for no effect and ±100 for the full control effect.

SMILES | FMDV inh | HCMV antiviral | LASV entry inh | VACV Venus inh | Vaccinia mCherry | Marburg entry inh
O=C(CSCc1ccccc1)N/N=C/c1ccc(OCC(=O)N2CCCCC2)cc1 | ? | -68* | -10% | -14% | i | -8%
CCOc1ccc(NC(=O)CN(C)C(=O)c2cc3c(s2)CCC(C)C3)cc1OCC (stereo not drawn) | -24% | ? | . | . | . | .
Nc1c(C(=O)Nc2ccccc2Br)sc2nc(-c3cccs3)ccc12 | ? | -71* | ? | ? | ? | -18%[46.1 µM]
CC1=CC(C)(C)Nc2ccc(OC(=O)CN3C(=O)c4cccc5cccc(c45)C3=O)cc21 | ? | -78* | -3% | 19% | -5% | -20%
O=C(NCCN1CCC(n2c(=O)[nH]c3cc(Cl)ccc32)CC1)c1ccc(F)cc1 | . | -33 | . | . | . | .
Cc1ccc(SCc2cc(=O)[nH]c(Nc3nc(C)c4cccc(C)c4n3)n2)cc1 | 22% | 65 | -51%[14.3 µM] | -6% | -7% | 9.2µM*
Cc1ccc(NC(=O)C2(c3ccccc3)CC2(Cl)Cl)cc1C (stereo not drawn) | 4% | 109 | -5% | -10% | i | -17%
Clc1ccc(OCc2nc(-c3ccccn3)no2)c(Br)c1 | -48% | -61* | 9.2µM* | -11% | -7% | ?
CC1CCCCC1NC(=O)COC(=O)c1ccc2c(c1Cl)C(=O)c1ccccc1C2=O (stereo not drawn) | -19% | -74* | -13% | . | . | ?
O=C(CCN1C(=O)COc2ccccc21)N1CCN(c2ccccn2)CC1 | . | -73* | ? | -8% | -19% | 9%
CCC(=O)Nc1nc2ccccc2n1Cc1ccc(C)cc1 | 0% | ? | -25% | -23% | -1%[1.46 µM] | -19%
Nc1ccc(/C=C/c2cc(Cl)nc3ccccc23)cc1 | . | . | . | -14% | -5% | .
C/C=C(/C)C(=O)O[C@H]1C(C)=C2[C@H]([C@@H]1OC(=O)CCCCCCC)[C@@](C)(OC(C)=O)C[C@H](OC(=O)CCC)[C@@]1(O)[C@H]2OC(=O)[C@@]1(C)O | 1%[39.8 µM] | . | 0.33µM* | -12%[20.9 µM] | -2%[20.9 µM] | 0.15µM*
CCOC(=O)c1sc(NC(=O)CSc2nnc(Cc3ccccc3)o2)c(C#N)c1C | 32µM* | . | -16% | 12% | . | 28%
O=C(CCl)N1CCN(C(=O)C2COc3ccccc3O2)CC1 (stereo not drawn) | ? | -8 | ? | ? | ? | ?
CCc1ccc(C(=O)NNc2cc(Cl)ccc2Cl)cc1 | -25% | -68* | . | . | . | .
O=C(O)Cc1c[nH]c2ccccc12 | -14% | . | . | 2% | 6% | .
CCCS(=O)(=O)NC(=O)C1(C)CCCN(C(=O)c2cc(C)n(C(C)(C)C)n2)C1 (stereo not drawn) | 5% | -64* | . | 6% | 38% | .
COc1cccc(NC(=O)CN2C(=O)C(c3ccc(C)cc3)=NC23CCCCCC3)c1 | ? | ? | -5% | -9% | -7% | 2%
OCCCNCc1cc2ccc(F)cc2nc1N1CCN(c2cccc(Cl)c2)CC1 | 0% | . | . | -16% | ? | .
COc1ccc(NC(=O)CSc2nc3nc(C)cc(C)n3n2)cc1 | 27% | -11 | ? | -13% | 8% | -4%[46.1 µM]
Cn1ccc2c(/C=C/c3ccc(F)cc3)cc3c(c21)C1CCC3O1 (stereo not drawn) | -15% | -16 | . | -11% | 10% | .
CCCCCCCCCCCCC/C=C\[C@@H](O)[C@H](CO)NC(C)=O | 5% | . | . | . | . | .
Cc1nn(-c2ccccc2)c(C)c1NC(=O)COC(=O)CCc1ccccc1 | -2% | -3 | . | . | . | .
CCCC(C)NC(=O)COc1ccc(Sc2ccc(OCC(=O)NC(C)CCC)cc2)cc1 (stereo not drawn) | ? | -72* | ? | -23% | ? | ?
Cn1ccc2c(-c3cccc(C=O)c3)cc3c(c21)C1CCC3O1 (stereo not drawn) | -15% | 10 | . | -4% | 11% | .
Cc1cc2c(=Cc3ccc(N(C)C)cc3)c3ccccc3n2[n+]1C | 0% | -97* | 2.2µM* | 254% | 21% | ?
CC(CNC(=O)c1ccc2c(c1)OCO2)c1ccc([N+](=O)[O-])cc1 (stereo not drawn) | -14% | -63* | -26%[46.1 µM] | -11% | -9% | -28%[46.1 µM]
Cc1ccc(-n2nnnc2SCC(=O)c2cc(C)n(-c3cc(C)on3)c2C)c(C)c1 | . | -37 | 1.5µM* | -15% | ? | -13%
